Test results from PubChem BioAssay (EPA / NIEHS).
Activity calls are given as the source filed them. The calls were made as follows: active = hit-call score of the fitted dose curve at least 0.9, where 1 is the maximum; inactive = score below 0.9.

Assay: ATG_MRE_CIS: Attagene CIS-FACTORIAL HepG2 Assay for human Metal Responsive Element (MRE) (AID 2282954)
Conditions: HepG2 MRE cis-reporter transcription, Attagene multiplex; actives raise or lower the signal
Description: ATG_CIS is a cell-based, multiplexed-readout assay that uses HepG2, a human liver cell line, with measurements taken at 24 hours after chemical dosing in a 24-well plate.ATG_MRE_CIS is one of 52 assay component(s) measured or calculated from the ATG_CIS assay. It is designed to make measurements of mRNA induction, a form of inducible reporter, as detected with fluorescence intensity signals by Reverse transcription polymerase chain reaction (RT-PCR) and Capillary electrophoresis technology.Data from the assay component ATG_MRE_CIS was analyzed into 1 assay endpoint. This assay endpoint, ATG_MRE_CIS, was analyzed with bidirectional fitting relative to DMSO as the negative control and baseline of activity. Using a type of inducible reporter, measures of mRNA for gain or loss-of-signal activity can be used to understand the reporter gene at the transcription factor-level as they relate to the gene MTF1. Furthermore, this assay endpoint can be referred to as a primary readout, because this assay has produced multiple assay endpoints where this one serves a reporter gene function. To generalize the intended target to other relatable targets, this assay endpoint is annotated to the dna binding intended target family, where the subfamily is zinc finger.
Human liver HepG2 cells are transiently transfected with multiple reporter transcription units (MRTUs) in 6-well plates using FuGene 6 reagent (Roche; 3 ml FuGene/1 mg DNA). The MRTU constructs are regulated by a cis-regulating element (promoter). […] A major difference between the CIS and TRANS system is that in CIS activities of endogenous TFs are measured, whereas the TRANS assay evaluates changes in activities of exogenous, chimeric NR-Gal4 proteins. […] At the end of 24 hour incubation, total RNA was isolated using TriZol reagent (Invitrogen). The isolated RNA is then reverse-transcribed using oligo(dT) primer and Mo-MLV reverse transcriptase (Invitrogen) with DNAse I (Ambion) treatment for 30 min. The one-tenth of the produced cDNA was amplified by PCR using Taq DNA polymerase (Invitrogen) and two reporter sequence-specific primers. The PCR products were fluorescently labeled by primer extension with 6-arboxyfluorescein (6-FAM) 5'-labeled reporter sequence-specific primer (2 min at 95 C, 20 s at 68 C and 10 min at 72 C) and these products were digested with 5U of HpaI (New England Biolabs) for 2h at 37 C. The fragments were purified using Qiaquick PCR columns (Qiagen), analyzed on an ABI 3130xL genetic analyzer (Applied Biosystems) with peak positions identified by using a set of X-rhodamine (ROX)-labeled MapMarker1000 molecular weight standards (BioVentures). The raw capillary electrophoresis data was processed using Attagraph software (Attagene).
In the case of Clc1cccc(Cl)n1, the outcome is reported as “inactive”.
With CCCCCCCCCCC(CO)CCCCCCCC (stereo not given) the outcome was “inactive”.
For CCCc1ccccc1O, the outcome was “inactive”.
For O=C(Nc1ccccc1)c1cc([N+](=O)[O-])ccc1Cl, the AC50 was 18.5 µM (active).
For O=C1CCCCCCCCCCCCCCO1, the outcome was “inactive”.
For CC(C)(Oc1ccc(CCNC(=O)c2ccc(Cl)cc2)cc1)C(=O)O, the outcome was “inactive”.
In the case of CC1(C)[C@@H]2CC[C@@]1(C)[C@H](O)C2, the outcome is reported as “inactive”.
In the case of CCN(CC)c1ccc2c(-c3ccccc3C(=O)O)c3ccc(=[N+](CC)CC)cc-3oc2c1, the AC50 is reported as 156 µM (active).
In the case of O=c1cc(-c2ccccc2)oc2cc(O)cc(O)c12, the outcome is reported as “inactive”.
In the case of CC(C)C[C@H]1C(=O)N2CCC[C@H]2[C@]2(O)O[C@](NC(=O)[C@@H]3C=C4c5cccc6[nH]c(Br)c(c56)C[C@H]4N(C)C3)(C(C)C)C(=O)N12, the AC50 is reported as 2.16 µM (active).
For CC1(C)[C@H]2CC[C@]1(C)[C@H](O)C2, the outcome was “inactive”.
With Nc1cc(N)cc(C(=O)O)c1 the outcome was “inactive”.
For CCC(C)CCCC(C)(C)O (stereo not given), the outcome was “inactive”.
In the case of C=O, the outcome is reported as “inactive”.
For CCC(C(=O)NC(N)=O)c1ccccc1 (stereo not given), the outcome was “inactive”.
In the case of CC[C@]12CCCN3CCc4c(n(c5ccccc45)[C@@](O)(C(=O)OC)C1)[C@@H]32, the outcome is reported as “inactive”.
For Clc1sc(Cl)c(Cl)c1Cl, the outcome was “inactive”.
With CCCCCCCCCCCCCCCC(=O)O the outcome was “inactive”.
For NC(=O)c1ccccc1Cl, the outcome was “inactive”.
In the case of BrC1CCC(Br)C(Br)CCC(Br)C(Br)CCC1Br (stereo not given), the AC50 is reported as 49.2 µM (active).
In the case of C=C(C)C(=O)OCc1ccccc1, the outcome is reported as “inactive”.
In the case of O=[N+]([O-])c1ccc(C=Cc2ccc([N+](=O)[O-])cc2S(=O)(=O)O)c(S(=O)(=O)O)c1, the outcome is reported as “inactive”.
With O=C(O)c1ccc([N+](=O)[O-])cc1 the outcome was “inactive”.
In the case of CC(CCO)CCCC(C)(C)O (stereo not given), the outcome is reported as “inactive”.
In the case of C=CC(=O)OCC(O)COc1ccccc1 (stereo not given), the outcome is reported as “inactive”.
With CC(C)c1ccc(C(C)C)cc1 the outcome was “inactive”.
In the case of CC1CCC2CC1C2(C)C (stereo not given), the outcome is reported as “inactive”.
In the case of CC(=O)OCCC(C)CC(C)(C)C (stereo not given), the outcome is reported as “inactive”.
In the case of CCCCCCCCCCCCOCCO, the AC50 is reported as 52.1 µM (active).
In the case of O=S(=O)(O)c1cccc2c(S(=O)(=O)O)cccc12, the outcome is reported as “inactive”.
With Cc1cccc(Nc2ccccc2C(=O)O)c1C the AC50 was 76.9 µM (active).
With Cc1ccccc1C=O the outcome was “inactive”.
In the case of CCCCCC(CO)CCC (stereo not given), the outcome is reported as “inactive”.
With O=C(O)CCCCCCCC(=O)O the outcome was “inactive”.
For CC(CN1c2ccccc2Sc2ccccc21)N(C)C (stereo not given), the AC50 was 40.7 µM (active).
With CC(C)c1cccc(O)c1 the outcome was “inactive”.
For CCCCCCCCCCN, the outcome was “inactive”.
For S=C(S)NCCNC(=S)S, the outcome was “inactive”.
For CC[Si](OC(C)=O)(OC(C)=O)OC(C)=O, the outcome was “inactive”.
For CC(CCO)CCc1ccccc1 (stereo not given), the outcome was “inactive”.
